This is an account of results in the supplement of paper PMC4166925.

± gives the standard deviation of the averaged measurements. Whole data set: some 33,000 sequences, median “E-score (dimensionless, -0.5 to 0.5)” near -0.049, cut for the highest 2% near 0.37. This excerpt belongs to a sample that is enriched for the highest values.

The subject of the assay is T1, PmTbr T-box DNA-binding domain (GST fusion).
T1 sequence: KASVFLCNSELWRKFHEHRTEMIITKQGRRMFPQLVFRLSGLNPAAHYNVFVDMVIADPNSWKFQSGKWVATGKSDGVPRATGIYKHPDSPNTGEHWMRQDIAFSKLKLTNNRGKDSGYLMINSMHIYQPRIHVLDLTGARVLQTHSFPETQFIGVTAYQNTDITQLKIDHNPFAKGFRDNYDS
Briefly: PBM E-score of 8-mer (E-score (dimensionless, -0.5 to 0.5)); Tbr is Tbrain of the sea star Patiria miniata (Pm) or the sea urchin Strongylocentrotus purpuratus (Sp); higher = stronger binding preference. Conditions: the construct has about 5 more residues each side. An outline of the steps:
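Using the Universal PBM Analysis Suite, every ungapped 8-mer received an enrichment E-score averaged over duplicate arrays. Probe intensities came from double-stranded Universal Agilent oligonucleotide arrays incubated with 200 nM GST-fused Tbr T-box DNA-binding domain in PBS (pH 7.5). That protein was expressed in BL21 E. coli at 20 °C and purified by glutathione affinity chromatography.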
On to GTGCCAAA, for which the “PBM E-score of 8-mer” value amounted to 0.421 ± 0.017.

In the case of GCAAACCC, the “PBM E-score of 8-mer” value amounted to -0.0342 ± 0.058.

For the sequence GACAATCC, the “PBM E-score of 8-mer” value turned out to be 0.106 ± 0.018.

For CGTGCGGA, the “PBM E-score of 8-mer” value was 0.0633 ± 0.03.

For the sequence GGGGTGAC, the “PBM E-score of 8-mer” value was 0.3431 ± 0.0017.

As for GGGCACCA, the “PBM E-score of 8-mer” value is -0.125 ± 0.059.

For CCGGCTGC, the “PBM E-score of 8-mer” value is -0.125 ± 0.1.

For the sequence ACACACCT, the “PBM E-score of 8-mer” value worked out at 0.445 ± 0.0069.

Turning to AGAGTGTG, the “PBM E-score of 8-mer” value was 0.34 ± 0.01.

Consider CACACATG, for which the “PBM E-score of 8-mer” value worked out at 0.352 ± 0.0023.

In the case of AAGGTGAG, the “PBM E-score of 8-mer” value is 0.452 ± 0.0046.

Turning to ACGAACTG, the “PBM E-score of 8-mer” value came to 0.0451 ± 0.03.

Consider GAGTTACA, for which the “PBM E-score of 8-mer” value is 0.0401 ± 0.024.

Take GCTTGTCA: the “PBM E-score of 8-mer” value worked out at 0.0851 ± 0.047.

As to AGCGTGAG, the “PBM E-score of 8-mer” value worked out at 0.24 ± 0.042.

ATCACATC: the “PBM E-score of 8-mer” value is 0.195 ± 0.058.

In the case of GATGACAA, the “PBM E-score of 8-mer” value is 0.202 ± 0.017.

With GTGTTGGA, the “PBM E-score of 8-mer” value amounted to 0.382 ± 0.0051.

For AGAGCCAC, the “PBM E-score of 8-mer” value came to -0.0799 ± 0.014.

Regarding ATTTCGCG, the “PBM E-score of 8-mer” value stood at 0.4125 ± 0.00097.

For GCTCAATA, the “PBM E-score of 8-mer” value was -0.0299 ± 0.077.

As for ACTAGCAA, the “PBM E-score of 8-mer” value was 0.00762 ± 0.0026.

For CTAGTAGA, the “PBM E-score of 8-mer” value was -0.0181 ± 0.012.

Regarding CCTAACAA, the “PBM E-score of 8-mer” value is 0.184 ± 0.055.

For the sequence CCATAGGA, the “PBM E-score of 8-mer” value stood at -0.0411 ± 0.059.

Take ACGGTGCA: the “PBM E-score of 8-mer” value turned out to be 0.0807 ± 0.013.

As to CACTTCCG, the “PBM E-score of 8-mer” value came to 0.37 ± 0.013.

As for GGCTCGCA, the “PBM E-score of 8-mer” value is 0.136 ± 0.053.

Take CACCTAGC: the “PBM E-score of 8-mer” value came to 0.418 ± 0.0047.

With AAGAGCGT, the “PBM E-score of 8-mer” value is -0.119 ± 0.04.

Consider CACACTCG, for which the “PBM E-score of 8-mer” value is 0.408 ± 0.011.

As to TACGCACA, the “PBM E-score of 8-mer” value was -0.0799 ± 0.0095.

As to ATCACCTG, the “PBM E-score of 8-mer” value turned out to be 0.379 ± 0.019.

GTGTGAAC: the “PBM E-score of 8-mer” value stood at 0.4888 ± 0.0019.

Take GCCATTCA: the “PBM E-score of 8-mer” value is 0.104 ± 0.018.

GCTGCGAC: the “PBM E-score of 8-mer” value is 0.137 ± 0.0089.

Regarding AGTTCGCC, the “PBM E-score of 8-mer” value was 0.0555 ± 0.091.

As for AAACACCG, the “PBM E-score of 8-mer” value was determined as 0.143 ± 0.013.

Turning to ACTCTCCG, the “PBM E-score of 8-mer” value was -0.0258 ± 0.0077.

Consider AGCAGCAA, for which the “PBM E-score of 8-mer” value was -0.118 ± 0.011.

For CCGGTTGC, the “PBM E-score of 8-mer” value was -0.0645 ± 0.0032.

For GGGCCAAA, the “PBM E-score of 8-mer” value is -0.228 ± 0.029.

In the case of AAGAACCC, the “PBM E-score of 8-mer” value is -0.192 ± 0.042.

CACCTGAA: the “PBM E-score of 8-mer” value turned out to be 0.312 ± 0.0079.

In the case of AACACTGA, the “PBM E-score of 8-mer” value turned out to be 0.182 ± 0.069.

With CGTACTTA, the “PBM E-score of 8-mer” value was -0.115 ± 0.042.

ACCTTCCA: the “PBM E-score of 8-mer” value was 0.0703 ± 0.049.

As to ACTCAGCA, the “PBM E-score of 8-mer” value is -0.151 ± 0.053.

For the sequence ACCTCCGA, the “PBM E-score of 8-mer” value was 0.253 ± 0.033.

GTCACCTA: the “PBM E-score of 8-mer” value was found to be 0.4173 ± 0.0026.

Consider ACCGACTC, for which the “PBM E-score of 8-mer” value worked out at -0.012 ± 0.041.

For the sequence GAACCTGC, the “PBM E-score of 8-mer” value is -0.162 ± 0.0065.

Regarding CGAACACC, the “PBM E-score of 8-mer” value stood at 0.3416 ± 0.0028.

As for CTAACATC, the “PBM E-score of 8-mer” value came to -0.1377 ± 0.00032.

CGAAGATC: the “PBM E-score of 8-mer” value was found to be -0.07 ± 0.0097.

Turning to AGTGTCAT, the “PBM E-score of 8-mer” value was found to be 0.387 ± 0.0042.

On to GCGCGATA, for which the “PBM E-score of 8-mer” value is 0.337 ± 0.011.

On to ATTGGCGA, for which the “PBM E-score of 8-mer” value was determined as 0.156 ± 0.027.

Turning to GCCACACA, the “PBM E-score of 8-mer” value was 0.279 ± 0.031.

For the sequence GGAGGAGA, the “PBM E-score of 8-mer” value came to -0.011 ± 0.0051.

As for TGCGAGAA, the “PBM E-score of 8-mer” value came to 0.3906 ± 0.0012.

With ATGAGAAC, the “PBM E-score of 8-mer” value was -0.0696 ± 0.046.

For CACGTGAC, the “PBM E-score of 8-mer” value is 0.315 ± 0.0075.

Regarding TAGGTTAA, the “PBM E-score of 8-mer” value was -0.216 ± 0.0052.

CAACACCC: the “PBM E-score of 8-mer” value was 0.444 ± 0.015.

Regarding GACACGTA, the “PBM E-score of 8-mer” value is 0.317 ± 0.029.

As to GATCACAC, the “PBM E-score of 8-mer” value is 0.451 ± 0.014.

As to GCTGTTGA, the “PBM E-score of 8-mer” value was 0.0473 ± 0.023.

With CTGCGATA, the “PBM E-score of 8-mer” value is 0.169 ± 0.046.

With CGTGTTGA, the “PBM E-score of 8-mer” value was found to be 0.295 ± 0.028.

Regarding AGTCGACA, the “PBM E-score of 8-mer” value turned out to be 0.253 ± 0.013.

For the sequence CCACCTGG, the “PBM E-score of 8-mer” value stood at 0.252 ± 0.0058.

In the case of GAGACACA, the “PBM E-score of 8-mer” value was 0.053 ± 0.046.

On to AAGGAGGC, for which the “PBM E-score of 8-mer” value is -0.181 ± 0.009.

As for TACCTTGA, the “PBM E-score of 8-mer” value is 0.00793 ± 0.011.

As for CAGTGTGA, the “PBM E-score of 8-mer” value was found to be 0.3958 ± 0.0034.

Consider GCTATCTA, for which the “PBM E-score of 8-mer” value was -0.0532 ± 0.092.

On to ACATCGTA, for which the “PBM E-score of 8-mer” value stood at -0.0767 ± 0.038.

In the case of AGGCACGG, the “PBM E-score of 8-mer” value worked out at -0.0977 ± 0.04.

On to CCGTGTCG, for which the “PBM E-score of 8-mer” value is 0.144 ± 0.045.

For GAGGTGAC, the “PBM E-score of 8-mer” value was 0.4496 ± 0.0027.

As to GTGACAAC, the “PBM E-score of 8-mer” value amounted to 0.4452 ± 0.0036.

For AGCTTCAT, the “PBM E-score of 8-mer” value is -0.00536 ± 0.11.

For the sequence AACTGTGG, the “PBM E-score of 8-mer” value worked out at 0.00267 ± 0.0079.

For the sequence ATGTGAAA, the “PBM E-score of 8-mer” value was 0.287 ± 0.019.

As for CTGTCATA, the “PBM E-score of 8-mer” value is 0.151 ± 0.011.
